Measured values: PubChem BioAssay AID1159580 (chemical genetic matrix, 2015)
“And” between values parts separate entries of the source, which are not always exact repeats. Identical values can stand only once. Hit rate of the full screen: of about 5,500 compounds, about 2,000 (36%) were called active. Another 18% or so got no clear call; they are omitted. Cut-off read from the data, not from the text of the source: active = normalized growth mostly below about 0.91 (no sharp cut-off); inconclusive = no clear call, values can overlap the other calls; inactive = mostly above about 0.92. The list shows a part of the results.

Test: chemical genetic growth profiling, strain panel (AID 1159580);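 note: tested at 20 µM; growth read once vehicle control cultures reached saturation at 30 °C; 1 = growth at the plate median or of vehicle wells; lower values mean less growth of the strain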
Conditions: S. cerevisiae deletion strains, growth OD

Measured: normalized growth

Cc1ccc(C)c(OCCCC(C)(C)C(=O)O)c1
0.95 (inactive) and 0.784 (active): locus YHR030C, strain SLT2, stronger effect = lower value
active: locus YCL029C, strain bik1, stronger effect = lower value 0.894 | locus YDL035C, strain GPR1, stronger effect = lower value 0.845 | locus YDL185W, strain tfp1, stronger effect = lower value 0.309 | locus YDR101C, strain arx1, stronger effect = lower value 0.872 | locus YDR137W, strain rgp1, stronger effect = lower value 0.699 | locus YDR162C, strain NBP2, stronger effect = lower value 0.832 | locus YDR318W, strain mcm21, stronger effect = lower value 0.866 | locus YDR388W, stronger effect = lower value 0.874 | locus YDR392W, strain spt3, stronger effect = lower value 0.58 | locus YDR502C, strain sam2, stronger effect = lower value 0.852 | locus YGL078C, strain dbp3, stronger effect = lower value 0.485 | locus YGL086W, strain mad1, stronger effect = lower value 0.877 | locus YHR079C, strain IRE1 (second series), stronger effect = lower value 0.869 | locus YHR079C, strain IRE1, stronger effect = lower value 0.833 | locus YIL125W, strain kgd1, stronger effect = lower value 0.356 | locus YJL129C, strain trk1, stronger effect = lower value 0.857 | locus YKL009W, strain mrt4, stronger effect = lower value 0.437 | locus YKL068W, stronger effect = lower value 0.923 | locus YKL085W, strain MDH1 (second series), stronger effect = lower value 0.492 | locus YKL085W, strain MDH1, stronger effect = lower value 0.492 | locus YKR001C, strain vps1, stronger effect = lower value 0.644 | locus YLR039C, strain RIC1, stronger effect = lower value 0.469 | locus YLR113W, strain HOG1, stronger effect = lower value 0.752 | locus YLR262C, strain YPT6 (second series), stronger effect = lower value 0.706 | locus YLR262C, strain YPT6, stronger effect = lower value 0.509 | locus YLR268W, strain sec22, stronger effect = lower value 0.845 | locus YLR342W, strain FKS1 (second series), stronger effect = lower value 0.751 | locus YLR418C, strain cdc73, stronger effect = lower value 0.824 | locus YML032C, strain rad52, stronger effect = lower value 0.847 | locus YMR223W, strain ubp8, stronger effect = lower value 0.865 | locus YMR307W, strain GAS1, stronger effect = lower value 0.481 | locus YNL250W, strain rad50, stronger effect = lower value 0.578 | locus YNL271C, strain bni1, stronger effect = lower value 0.452 | locus YNL298W, strain CLA4, stronger effect = lower value 0.202 | locus YNL307C, strain MCK1, stronger effect = lower value 0.649 | locus YNR052C, strain pop2, stronger effect = lower value 0.775 | locus YOL147C, strain pex11, stronger effect = lower value 0.908 | locus YOR144C, strain elg1, stronger effect = lower value 0.907 | locus YOR184W, strain ser1, stronger effect = lower value 0.675 | locus YOR231W, strain MKK1, stronger effect = lower value 0.803 | locus YPL256C, strain CLN2, stronger effect = lower value 0.825 | locus YPR119W, strain clb2, stronger effect = lower value 0.93 | locus YPR141C, strain kar3, stronger effect = lower value 0.817 | locus YPR163C, strain tif3, stronger effect = lower value 0.857 | locus YPR167C, strain met16, stronger effect = lower value 0.914 | strain wtn01, stronger effect = lower value 0.877
0.819 (inactive) and 0.823 (active): locus YJL095W, strain BCK1, stronger effect = lower value
inactive: locus YAL021C, strain ccr4, stronger effect = lower value 0.986 | locus YAL026C, strain drs2, stronger effect = lower value 0.919 | locus YAL030W, strain snc1, stronger effect = lower value 0.981 | locus YBL061C, strain skt5, stronger effect = lower value 0.975 | locus YBR009C, strain hhf1, stronger effect = lower value 0.957 | locus YBR021W, strain FUR4, stronger effect = lower value 0.926 | locus YBR023C, strain chs3, stronger effect = lower value 0.964 | locus YBR171W, strain sec66, stronger effect = lower value 0.948 | locus YBR229C, strain ROT2, stronger effect = lower value 0.939 | locus YBR231C, strain swc5, stronger effect = lower value 0.986 | locus YBR279W, strain paf1, stronger effect = lower value 0.983 | locus YCL011C, strain gbp2, stronger effect = lower value 0.978 | locus YCL016C, strain dcc1, stronger effect = lower value 0.949 | locus YCL061C, strain MRC1, stronger effect = lower value 0.968 | locus YCL069W, strain vba3, stronger effect = lower value 0.987 | locus YCR088W, strain abp1, stronger effect = lower value 0.982 | locus YDL005C, strain med2, stronger effect = lower value 0.982 | locus YDL040C, strain nat1, stronger effect = lower value 0.987 | locus YDL074C, strain BRE1, stronger effect = lower value 0.858 | locus YDL101C, strain DUN1, stronger effect = lower value 0.975 | locus YDL192W, strain arf1, stronger effect = lower value 0.931 | locus YDR001C, strain nth1, stronger effect = lower value 0.973 | locus YDR069C, strain doa4, stronger effect = lower value 0.987 | locus YDR159W, strain sac3, stronger effect = lower value 0.962 | locus YDR195W, strain ref2 1.1 | locus YDR297W, strain sur2, stronger effect = lower value 0.992 | locus YDR334W, strain swr1, stronger effect = lower value 0.99 | locus YDR335W, strain msn5, stronger effect = lower value 0.989 | locus YEL003W, strain gim4, stronger effect = lower value 0.97 | locus YEL037C, strain rad23, stronger effect = lower value 0.979 | locus YEL061C, strain CIN8 (second series), stronger effect = lower value 0.98 | locus YEL061C, strain CIN8, stronger effect = lower value 0.943 | locus YER015W, strain faa2, stronger effect = lower value 1.01 | locus YER016W, strain bim1, stronger effect = lower value 0.976 | locus YER110C, stronger effect = lower value 0.937 | locus YER111C, strain swi4, stronger effect = lower value 0.981 | locus YER155C, strain BEM2 (second series), stronger effect = lower value 1.03 | locus YER155C, strain BEM2, stronger effect = lower value 0.939 | locus YER167W, strain BCK2, stronger effect = lower value 0.959 | locus YFR010W, strain ubp6, stronger effect = lower value 0.991 | locus YGL167C, strain pmr1, stronger effect = lower value 0.963 | locus YGL173C, strain kem1, stronger effect = lower value 0.955 | locus YGL227W, strain vid30, stronger effect = lower value 0.984 | locus YGL240W, strain doc1, stronger effect = lower value 0.999 | locus YGL248W, strain PDE1, stronger effect = lower value 0.914 | locus YGL253W, strain hxk2, stronger effect = lower value 0.975 | locus YGR135W, strain pre9, stronger effect = lower value 0.895 | locus YGR252W, strain gcn5, stronger effect = lower value 0.794 | locus YHR013C, strain ard1, stronger effect = lower value 1.02 | locus YHR027C, strain rpn1, stronger effect = lower value 0.983 | locus YHR094C, strain hxt1, stronger effect = lower value 0.941 | locus YHR129C, strain ARP1, stronger effect = lower value 0.945 | locus YHR142W, strain chs7, stronger effect = lower value 0.957 | locus YHR200W, strain rpn10, stronger effect = lower value 0.924 | locus YIL066C, strain RNR3, stronger effect = lower value 0.936 | locus YIL073C, strain SPO22, stronger effect = lower value 0.891 | locus YIR030C, strain dcg1, stronger effect = lower value 0.931 | locus YJL092W, strain hpr5, stronger effect = lower value 0.979 | locus YJL095W, strain BCK1 (second series), stronger effect = lower value 0.983 | locus YJL115W, strain asf1, stronger effect = lower value 1 | locus YJL134W, strain LCB3, stronger effect = lower value 0.938 | locus YJL154C, strain vps35, stronger effect = lower value 0.994 | locus YJL164C, strain tpk1, stronger effect = lower value 0.979 | locus YJL166W, strain qcr8, stronger effect = lower value 0.975 | locus YJL168C, strain set2, stronger effect = lower value 0.941 | locus YJL187C, strain SWE1 (second series), stronger effect = lower value 0.942 | locus YJL187C, strain SWE1, stronger effect = lower value 0.985 | locus YJR043C, strain POL32, stronger effect = lower value 0.935 | locus YJR066W, strain TOR1, stronger effect = lower value 0.834 | locus YJR075W, strain HOC1, stronger effect = lower value 0.937 | locus YKL160W, strain elf1, stronger effect = lower value 0.968 | locus YKL190W, strain CNB1, stronger effect = lower value 0.962 | locus YKR026C, strain gcn3, stronger effect = lower value 0.976 | locus YKR091W, strain srl3, stronger effect = lower value 0.979 | locus YLL001W, strain dnm1, stronger effect = lower value 0.975 | locus YLL026W, stronger effect = lower value 0.976 | locus YLL041C, strain sdh2, stronger effect = lower value 0.98 | locus YLR027C, strain aat2, stronger effect = lower value 0.969 | locus YLR058C, strain SHM2, stronger effect = lower value 0.956 | locus YLR102C, strain apc9, stronger effect = lower value 0.949 | locus YLR221C, strain rsa3, stronger effect = lower value 0.959 | locus YLR258W, strain gsy2, stronger effect = lower value 0.942 | locus YLR320W, strain mms22, stronger effect = lower value 0.919 | locus YLR330W, strain CHS5, stronger effect = lower value 0.932 | locus YLR342W, strain FKS1, stronger effect = lower value 0.965 | locus YLR357W, strain rsc2, stronger effect = lower value 1.1 | locus YLR370C, strain arc18, stronger effect = lower value 0.948 | locus YLR371W, strain rom2, stronger effect = lower value 0.942 | locus YLR384C, strain iki3, stronger effect = lower value 0.987 | locus YML016C, strain PPZ1, stronger effect = lower value 0.951 | locus YML120C, strain ndi1, stronger effect = lower value 0.942 | locus YML124C, strain tub3, stronger effect = lower value 0.934 | locus YMR058W, strain fet3, stronger effect = lower value 0.963 | locus YMR078C, strain ctf18, stronger effect = lower value 0.918 | locus YMR125W, strain sto1, stronger effect = lower value 1.03 | locus YMR129W, stronger effect = lower value 0.983 | locus YMR205C, strain PFK2, stronger effect = lower value 0.986 | locus YMR231W, strain pep5, stronger effect = lower value 0.964 | locus YNL067W, strain RPL9B, stronger effect = lower value 0.956 | locus YNL071W, strain lat1, stronger effect = lower value 0.945 | locus YNL183C, strain NPR1, stronger effect = lower value 0.843 | locus YNL209W, strain ssb2, stronger effect = lower value 0.99 | locus YNL233W, strain BNI4, stronger effect = lower value 0.935 | locus YNL248C, strain rpa49, stronger effect = lower value 1.02 | locus YNL322C, strain KRE1 (second series), stronger effect = lower value 0.992 | locus YNR049C, strain mso1, stronger effect = lower value 0.982 | locus YOL012C, strain htz1 0.759 | locus YOR001W, strain rrp6, stronger effect = lower value 0.953 | locus YOR061W, strain CKA2, stronger effect = lower value 0.926 | locus YOR069W, strain VPS5, stronger effect = lower value 0.971 | locus YOR070C, strain gyp1, stronger effect = lower value 0.973 | locus YOR080W, strain dia2, stronger effect = lower value 1.01 | locus YOR083W, strain WHI5, stronger effect = lower value 0.982 | locus YOR106W, strain vam3, stronger effect = lower value 0.959 | locus YOR136W, strain idh2, stronger effect = lower value 0.989 | locus YOR265W, strain rbl2, stronger effect = lower value 1 | locus YOR270C, strain vph1, stronger effect = lower value 0.961 | locus YOR290C, strain snf2, stronger effect = lower value 0.906 | locus YOR316C, strain cot1, stronger effect = lower value 0.939 | locus YPL051W, strain arl3, stronger effect = lower value 0.923 | locus YPL055C, strain LGE1, stronger effect = lower value 0.925 | locus YPL078C, strain atp4, stronger effect = lower value 0.975 | locus YPL106C, strain sse1, stronger effect = lower value 1.15 | locus YPL240C, strain hsp82, stronger effect = lower value 0.977 | locus YPL241C, strain CIN2, stronger effect = lower value 0.948
